Experimental data published in PubChem BioAssay (Tox21).
Records with an inconclusive call do not appear. Activity calls are given as the source filed them. Unless noted, the call rests on the fitted dose curve; in most records, active means well fitted curve in the direction sought with a large enough effect in the repeat runs; inconclusive means weak or mixed curves; inactive means no such curve, though single readings can be large; an effect the other way counts as inactive or inconclusive.

Key:
[1] = qHTS assay to identify small molecule antagonists of the estrogen related receptor (ERR) signaling pathway from Tox21 library - cell viability counter screen (AID 1224834); further: on the % scale 0 is the no-effect control and ±100 the full control effect; nearly all actives have a fitted effect of over 30% in size
In short: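 ERR cells, 2,000/well; 6 h settle at 37 C/5% CO2; pin-tool compound transfer in DMSO; 17.5 h at 37 C; CellTiter-Fluor, 30 min; fluorescence intensity.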

[2] = target: Luciferin 4-monooxygenase (Photinus pyralis) (UniProt P08659); test: qHTS assay to identify small molecule inhibitors of firefly luciferase (AID 1224835); further: nearly all actives have a fitted effect of over 25% in size; further: potency means the concentration at half of the fitted maximal effect; on activity change, negative = inhibition: on the % scale 0 is the no-effect control and ±100 the full control effect
Sequence of Luciferin 4-monooxygenase (Photinus pyralis) (P08659 whole entry, looked up): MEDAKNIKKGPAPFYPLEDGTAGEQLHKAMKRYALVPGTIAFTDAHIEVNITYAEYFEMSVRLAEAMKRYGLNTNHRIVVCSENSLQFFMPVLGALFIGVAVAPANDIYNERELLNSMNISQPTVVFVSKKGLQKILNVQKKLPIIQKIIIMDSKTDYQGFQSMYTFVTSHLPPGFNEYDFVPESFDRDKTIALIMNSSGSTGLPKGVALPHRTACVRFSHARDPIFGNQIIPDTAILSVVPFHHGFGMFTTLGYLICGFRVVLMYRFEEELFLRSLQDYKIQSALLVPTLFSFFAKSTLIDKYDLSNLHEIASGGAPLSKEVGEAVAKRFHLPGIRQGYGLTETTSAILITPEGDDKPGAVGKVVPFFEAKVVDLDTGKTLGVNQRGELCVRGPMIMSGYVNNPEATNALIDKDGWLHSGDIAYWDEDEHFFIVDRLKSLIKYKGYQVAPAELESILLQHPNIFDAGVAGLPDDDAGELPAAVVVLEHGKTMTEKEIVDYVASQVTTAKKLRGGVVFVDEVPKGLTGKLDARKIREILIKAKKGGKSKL
In short: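 Biochemical qHTS: compounds run as interplate titrations against purified firefly enzyme, with D-luciferin and ATP each at its KM concentration. Light output recorded by CCD imaging.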

[3] = qHTS assay to identify small molecule agonists of the constitutive androstane receptor (CAR) signaling pathway - cell viability counter screen (AID 1224836); further: on the % scale 0 is the no-effect control and ±100 the full control effect; nearly all actives have a fitted effect of over 45% in size
In short: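 HepG2 cells stably carrying hCAR and a CYP2B6-2.2kb reporter were plated 4 h, then given compounds at 15 concentrations plus PK11195 (final 0.75 uM). After 23 h at 37 C, viability was read by CellTiter-Fluor fluorescence.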

[4] = qHTS assay to identify small molecule antagonists of the constitutive androstane receptor (CAR) signaling pathway - cell viability counter screen (AID 1224837); further: on the % scale 0 is the no-effect control and ±100 the full control effect; nearly all actives have a fitted effect of over 45% in size
In short: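 Viability was measured with CellTiter-Fluor in a HepG2 line carrying stably transfected hCAR and a CYP2B6-2.2kb construct. Cells were exposed for 23 hr at 37 C to 15 compound concentrations with 50 nM CITCO as agonist.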

[5] = qHTS assay to identify small molecule antagonists of the estrogen related receptor signaling pathway with the pleiotropic PPARgamma coactivator (PGC) from Tox21 10K library - cell viability counter screen (AID 1224840; active means well fitted cell-killing curve with a large enough effect in the repeat runs, not every such curve was filed as active; further: on the % scale 0 is the no-effect control and ±100 the full control effect; nearly all actives have a fitted effect of over 40% in size)
In short: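 Multiplexed viability counter screen in the PGC/ERR cell line: cells treated with DMSO-dissolved compounds for 17.5 hours at 37 C, then viability measured as CellTiter-Fluor fluorescence.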

[6] = target: Thyrotropin receptor (Homo sapiens) (UniProt P16473); test: qHTS assay to identify small molecule agonists of the thyroid stimulating hormone receptor (TSHR) signaling pathway (AID 1224843; calls by dose curve; further: on the % scale 0 is the no-effect control and ±100 the full control effect; nearly all actives have a fitted effect of over 45% in size)
Sequence of Thyrotropin receptor (Homo sapiens) (P16473 whole entry, looked up): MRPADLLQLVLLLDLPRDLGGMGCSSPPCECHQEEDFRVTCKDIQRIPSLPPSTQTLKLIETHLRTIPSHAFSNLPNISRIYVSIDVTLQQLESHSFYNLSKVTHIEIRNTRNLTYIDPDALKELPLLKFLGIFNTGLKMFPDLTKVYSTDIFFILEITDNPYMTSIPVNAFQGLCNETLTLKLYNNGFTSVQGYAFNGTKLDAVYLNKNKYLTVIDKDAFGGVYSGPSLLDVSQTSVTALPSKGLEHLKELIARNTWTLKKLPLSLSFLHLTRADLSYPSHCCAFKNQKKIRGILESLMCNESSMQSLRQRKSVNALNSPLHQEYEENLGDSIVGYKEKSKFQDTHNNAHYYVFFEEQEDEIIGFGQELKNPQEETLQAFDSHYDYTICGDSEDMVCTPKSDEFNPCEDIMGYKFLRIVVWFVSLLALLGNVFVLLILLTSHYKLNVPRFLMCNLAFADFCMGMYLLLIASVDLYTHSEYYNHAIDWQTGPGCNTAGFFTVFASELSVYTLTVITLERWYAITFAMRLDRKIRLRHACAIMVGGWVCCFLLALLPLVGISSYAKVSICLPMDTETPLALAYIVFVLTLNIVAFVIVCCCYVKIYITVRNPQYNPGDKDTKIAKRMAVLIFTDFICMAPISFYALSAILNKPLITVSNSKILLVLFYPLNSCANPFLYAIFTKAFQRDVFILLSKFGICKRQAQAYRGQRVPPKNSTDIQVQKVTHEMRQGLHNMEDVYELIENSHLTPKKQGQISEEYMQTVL
In short: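 HEK293/TSHR, 800 cells/well; cpd 30 min RT; add cAMP-d2 + anti-cAMP-cryptate, 1 h RT; fluorescence read on plate reader. 15-pt titration, n=3.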

[7] = qHTS assay to identify small molecule agonists of the hypoxia (HIF-1) signaling pathway - cell viability counter screen (AID 1224844; calls by dose curve; further: on the % scale 0 is the no-effect control and ±100 the full control effect; nearly all actives have a fitted effect of over 50% in size)
In short: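 Cytotoxicity was measured in parallel with the HRE-driven beta-lactamase readout: after 17 hrs of compound exposure at 37C, HRE-bla ME-180 cells received CellTiter-Glo and luminescence was recorded 30 min later.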

[8] = qHTS assay to identify small molecule agonists of H2AX (AID 1224845; active means well fitted activation curve with a large enough effect in the signal ratio in the repeat runs, not every such curve was filed as active; the % refers to the signal ratio; further: on the % scale 0 is the no-effect control and ±100 the full control effect)
In short: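 Wild-type CHO-K1 cells, plated overnight, exposed 3hr at 37C to 15 concentrations (0.76% DMSO final). Lysed, then HTRF anti-pH2AX (S139) cryptate and anti-H2AX-d2 antibodies, 24 hr room temperature; 665/620 nm emission read.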

[9] = qHTS assay to identify small molecule agonists of H2AX - cell viability counter screen (AID 1224847; calls by dose curve; further: top concentration of the series differs between compounds; on the % scale 0 is the no-effect control and ±100 the full control effect; nearly all actives have a fitted effect of over 30% in size)
In short: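 Wild-type CHO-K1 cells (10% FBS medium) were plated overnight at 37C, exposed to compounds at 15 concentrations for 3 hr at 37C (0.76% DMSO final), and viability was read as CellTiter-Glo luminescence after 30 min at room temperature.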

[10] = qHTS RealTime-Glo MT Cell Viability Assay in HepG2 cells - 24 hour (AID 1224867); further: on the % scale 0 is the no-effect control and ±100 the full control effect; nearly all actives have a fitted effect of over 50% in size
In short: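 Compound treatment began 5 h after plating HepG2 cells (600/well) with NanoLuc luciferase and prosubstrate. Plates stayed at 37 C for 40 h; luminescence was captured at six time points, 0 h through 40 h.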

[11] = qHTS RealTime-Glo MT Cell Viability Assay in HEK293 cells - 32 hour (AID 1224868); further: top concentration of the series differs between compounds; on the % scale 0 is the no-effect control and ±100 the full control effect; nearly all actives have a fitted effect of over 50% in size
In short: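 Quantitative high-throughput screen of the Tox21 10K library in HEK293: cells and RealTime-Glo reagents plated together, compound added at 5 h, luminescence monitored through 40 h at 37 C.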

[12] = A CellTox Green Cytotoxicity Assay to monitor cytotoxicity in HEK293 cells - 0 hour (AID 1224869); further: on the % scale 0 is the no-effect control and ±100 the full control effect; nearly all actives have a fitted effect of over 50% in size
In short: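 Cells (HEK293, 600/well) and dye reagent are dispensed together. After 5 h at 37 C, 23 nL compound is pinned in. Plates stay at 37 C for 40 h with fluorescence read at 0h, 8h, 16h, 24h, 32h and 40h.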

[13] = qHTS RealTime-Glo MT Cell Viability Assay in HepG2 cells - 40 hour (AID 1224870)
In short: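 HepG2 cells (600/well) mixed with RealTime-Glo MT reagent, settled 5 h at 37 C/5% CO2 before compound addition. Nonlytic NanoLuc luminescence from viable-cell prosubstrate reduction read repeatedly during 40 h treatment at 37 C.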

[14] = qHTS assay to identify small molecule agonists of the hypoxia (HIF-1) signaling pathway (AID 1224846; active means well fitted activation curve with a large enough effect in the signal ratio in the repeat runs, not every such curve was filed as active; the % refers to the signal ratio; further: on the % scale 0 is the no-effect control and ±100 the full control effect)
In short: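 Compounds from the Tox21 10K library, dissolved in DMSO, are tested for induction of a hypoxia response element–controlled beta-lactamase reporter in ME-180 cells. Exposure lasts 17 hrs at 37C after a 5 hr settling period, followed by CCF4-AM FRET substrate.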

[15] = target: Nuclear receptor subfamily 1 group I member 3 (Homo sapiens) (UniProt Q14994); test: qHTS assay to identify small molecule agonists of the constitutive androstane receptor (CAR) signaling pathway (AID 1224839); further: potency means the concentration at half of the fitted maximal effect; nearly all actives have a fitted effect of over 15% in size
Sequence of Nuclear receptor subfamily 1 group I member 3 (Homo sapiens) (Q14994 whole entry, looked up): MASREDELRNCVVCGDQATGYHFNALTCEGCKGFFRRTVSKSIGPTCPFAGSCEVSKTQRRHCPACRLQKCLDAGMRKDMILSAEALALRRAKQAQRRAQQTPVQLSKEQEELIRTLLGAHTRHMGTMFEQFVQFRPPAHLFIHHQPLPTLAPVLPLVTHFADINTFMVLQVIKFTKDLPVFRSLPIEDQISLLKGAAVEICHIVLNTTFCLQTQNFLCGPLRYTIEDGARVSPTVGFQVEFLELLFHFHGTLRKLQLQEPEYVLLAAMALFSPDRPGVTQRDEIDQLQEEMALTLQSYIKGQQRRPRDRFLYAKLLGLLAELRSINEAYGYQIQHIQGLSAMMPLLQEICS
In short: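 HepG2 cells stably expressing hCAR and a CYP2B6-2.2kb luciferase reporter were treated with compounds at 15 concentrations plus 0.75 uM PK11195 (final) for 24 h at 37 C; luminescence was read after ONE-Glo addition.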

[16] = qHTS assay to identify small molecule antagonists of the estrogen related receptor signaling pathway with the pleiotropic PPARgamma coactivator (PGC) from Tox21 10K library (AID 1224841; call rule not given here)
In short: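 Steps: plate 2,000 PGC/ERR cells per well; incubate 6 h at 37 C with 5% CO2; transfer compounds from DMSO stocks by pin tool; incubate 18 h at 37 C; add One-Glo; measure luminescence 30 min later.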

[17] = qHTS assay to identify small molecule agonists of the estrogen related receptor signaling pathway with the pleiotropic PPARgamma coactivator (PGC) from Tox21 10K library (AID 1224842); further: on the % scale 0 is the no-effect control and ±100 the full control effect; nearly all actives have a fitted effect of over 15% in size
In short: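 PGC/ERR reporter cell line, 2,000 cells per well, incubated 6 h at 37 C before 23 nL compound in DMSO was added. After 18 h at 37 C, One-Glo luminescence read following 30 min at room temperature.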

[18] = qHTS assay to identify small molecule antagonists of the estrogen related receptor (ERR) signaling pathway from Tox21 library (AID 1224848)
In short: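 Compounds dissolved in DMSO are pin-transferred onto ERR reporter cells (2,000 per well) that have settled for 6 h at 37 C. Plates then incubate 18 h at 37 C before ONE-Glo luciferase reagent and a luminescence read 30 min later.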

[19] = qHTS assay to identify small molecule agonists of the estrogen related receptor (ERR) signaling pathway from Tox21 library (AID 1224849; calls by dose curve; further: on the % scale 0 is the no-effect control and ±100 the full control effect; nearly all actives have a fitted effect of over 15% in size); details: ERR reporter cell line, ONE-Glo luciferase, 18 h; at 92.4 µM (top of the series) unless noted
In short: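 Cells carrying the ERR reporter were plated and allowed to settle for 6 h, exposed to library compounds for 18 h at 37 C, then lysed with ONE-Glo and luminescence measured.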

OC(c1ccccc1)(c1ccccc1)C1CCNCC1
inactive: Potency [1] | Potency [2] | Potency [3] | Potency [4] | Potency [5] | Potency [6] | Potency [7] | Potency [8] | Potency [9] | Potency [10] | Potency [11] | Potency [12] | Potency [13]

O=C(Oc1ccc(Br)cc1)N1CCN2CCC1CC2
inactive: Potency [1] | Potency [2] | Potency [3] | Potency [4] | Potency [5] | Potency [6] | Potency [7] | Potency [8] | outcome [14] | Potency [9] | Potency [10] | Potency [11] | Potency [12] | Potency [13]

C[N+](C)=CCl
inactive: Potency [1] | Potency [2] | Potency [3] | Potency [4] | Potency [5] | Potency [6] | Potency [7] | Potency [8] | outcome [14] | Potency [9] | Potency [10] | Potency [11] | Potency [12] | Potency [13]

CCCCOC(=O)c1ccccc1N
inactive: Potency [1] | Potency [3] | Potency [4] | Potency [5] | Potency [7] | Potency [8] | outcome [14] | Potency [10] | Potency [11] | Potency [12] | Potency [13]
active: Potency [2] 40.1 µM

NC(=O)c1cc([N+](=O)[O-])cc([N+](=O)[O-])c1
inactive: Potency [1] | Potency [2] | Potency [3] | Potency [4] | Potency [5] | Potency [6] | Potency [7] | Potency [8] | outcome [14] | Potency [9] | Potency [10] | Potency [11] | Potency [12]

Clc1ccccc1N1CCNCC1
inactive: Potency [1] | Potency [2] | Potency [3] | Potency [4] | Potency [5] | Potency [6] | Potency [7] | Potency [8] | outcome [14] | Potency [9] | Potency [10] | Potency [11] | Potency [12] | Potency [13]

COP(N)(=S)Oc1ccccc1C(=O)OC(C)C (stereo not drawn)
inactive: Potency [1] | Potency [2] | Potency [3] | Potency [4] | Potency [7] | Potency [8] | outcome [14] | Potency [9] | Potency [10] | Potency [11] | Potency [12] | Potency [13]
active: Potency [15] 30.6 µM

O=C1c2ccccc2C(=O)c2ccccc21
inactive: viability change, negative = cytotoxic [1] 0.548% [at 19 µM] | activity change, negative = inhibition [2] 3.8% [at 23.6 µM] | viability change, negative = cytotoxic [3] 5.88% [at 19 µM] | activity change, negative = cytotoxicity [4] 4.8% [at 19 µM] | viability change, negative = cytotoxic [5] 4.21% [at 19 µM] | activity, negative = inhibition [16] 16.6% [at 19 µM] | activation [17] 5.32% [at 19 µM] | activation [6] -2.19% [at 19 µM] | activity change, negative = cytotoxicity [7] -0.0454% [at 15.8 µM] | activation [14] 0.0544% [at 15.8 µM] | activity change, negative = cytotoxicity [9] 8.07% [at 31.6 µM] | activity, negative = inhibition [18] 18.9% [at 19 µM] | activity change, positive = activation [19] 10.5% [at 19 µM] | activity change, negative = cytotoxicity [10] 0.705% [at 15.8 µM] | activity change, negative = cytotoxic [11] 15.3% [at 15.8 µM] | cytotoxicity [12] 6.35% [at 15.8 µM] | activity change, negative = cytotoxic [13] 0.48% [at 15.8 µM]

CC(C)CC#N
inactive: Potency [1] | Potency [2] | Potency [3] | Potency [4] | Potency [5] | Potency [7] | Potency [8] | outcome [14] | Potency [9] | Potency [10] | Potency [11] | Potency [12] | Potency [13]
